A selection: hits, their analogues and other compounds. The true share with any hit is near 5.9%.
rTrxR1 inhibitor: qHTS Assay for Inhibitors of Mammalian Selenoprotein Thioredoxin Reductase 1 (TrxR1): qHTS | recombinant rTrxR1, NADPH fluorescence consumption, selenite substrate | Potency, µM (top dose mostly 114 µM), without a hit: at the highest dose activity change, negative = inhibition, actives largely listed as inhibitors | hit rate 1% among 390,000 | Thioredoxin reductase 1, cytoplasmic (Rattus norvegicus), O89049; further: potency means the concentration at half of the fitted maximal effect; nearly all actives have a fitted effect of over 65% in size
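Rat TrxR1 (90 nM in the dispensed reagent) was pre-reduced with 400 uM NADPH for 5 min at room temperature, then incubated with compound for 15 min. After 400 uM selenite was added, NADPH fluorescence (Ex 340/Em 450 nm) was followed for 8 min.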
VP16 counter: VP16 counterscreen qHTS for inhibitors of ROR gamma transcriptional activity | Drosophila S2 Gal4-VP16 UAS-luciferase, luminescence, 20 h | hit rate 3.5% among 310,000 | Potency, µM (top dose mostly 53.6 µM), for inactives: at the highest dose activity, negative = inhibition, usual class: inhibitors;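 further: Gal4-VP16 expression switched on by copper sulfate through the metallothionein promoter; potency means the concentration at half of the fitted maximal effect; nearly all actives have a fitted effect of over 50% in size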
TrxR1 substrate: qHTS Assay for Substrates of Mammalian Selenoprotein Thioredoxin Reductase 1 (TrxR1): qHTS. purified TrxR1 substrate turnover, NADPH consumption readout. Potency, µM (titrated, usually from 114 µM), for the others: at the highest dose activity change, negative = substrate turnover. hit rate 0.01% among 390,000. AID 588456, 2011; further: potency means the concentration at half of the fitted maximal effect; nearly all actives have a fitted effect of over 50% in size
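Rat TrxR1, dispensed at 90 nM, was prereduced with 400 uM NADPH (final) for 5 min at ~22 deg C, then incubated with compound 15 min before 400 uM selenite. A first-read NADPH fluorescence drop versus no-compound background flagged substrates.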
Coupling enz: qHTS Assay for Inhibitors of Fructose-1,6-bisphosphate Aldolase from Giardia Lamblia: Coupling assay counterscreen | coupling enzyme system counterscreen, AmpLite Red fluorescence | activity change, negative = inhibition, % at 58.2 µM, hits read low | hit rate 0.67% among 290,000 | AID 2472, 2010; in the data active means activity change below about -30%
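Counterscreen of the coupled detection system alone, without aldolase: glyceraldehyde-3-phosphate coupling enzymes plus AmpLite Red readout. Compounds at 57.5 uM final, 10 min RT preincubation, 20 min RT reaction, fluorescence 525/598 nm.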
GALK inhibitor: qHTS Assay for Inhibitors of Human Galactokinase (GALK); P51570; Purified GALK, Kinase-Glo residual ATP luminescence; Potency, µM (titrated, usually from 57.5 µM), for inactives: top-dose activity change, negative = inhibition, actives largely listed as inhibitors; hit rate 0.007% among 270,000; AID 1868, 2009; further: potency means the concentration at half of the fitted maximal effect
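5 nM enzyme, 35 uM ATP, 100 uM galactose, 20 mM HEPES pH8.0, 5 mM MgCl2; 1 h RT; residual ATP by Kinase-Glo Plus luminescence, qHTS format.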
RORg inh: qHTS for inhibitors of ROR gamma transcriptional activity | Nuclear receptor ROR-gamma (Mus musculus), P51450 | Drosophila S2 Gal4-RORgamma UAS-luciferase reporter, 20 h | Potency, µM (titrated, usually from 53.6 µM), for the others: at the top dose activity change, negative = inhibition, hits mostly inhibitors | hit rate 5.4% among 310,000 | AID 2551, 2010; further: potency means the concentration at half of the fitted maximal effect; nearly all actives have a fitted effect of over 60% in size
Target sequence (P51450 whole entry, looked up, the tested form may be a part): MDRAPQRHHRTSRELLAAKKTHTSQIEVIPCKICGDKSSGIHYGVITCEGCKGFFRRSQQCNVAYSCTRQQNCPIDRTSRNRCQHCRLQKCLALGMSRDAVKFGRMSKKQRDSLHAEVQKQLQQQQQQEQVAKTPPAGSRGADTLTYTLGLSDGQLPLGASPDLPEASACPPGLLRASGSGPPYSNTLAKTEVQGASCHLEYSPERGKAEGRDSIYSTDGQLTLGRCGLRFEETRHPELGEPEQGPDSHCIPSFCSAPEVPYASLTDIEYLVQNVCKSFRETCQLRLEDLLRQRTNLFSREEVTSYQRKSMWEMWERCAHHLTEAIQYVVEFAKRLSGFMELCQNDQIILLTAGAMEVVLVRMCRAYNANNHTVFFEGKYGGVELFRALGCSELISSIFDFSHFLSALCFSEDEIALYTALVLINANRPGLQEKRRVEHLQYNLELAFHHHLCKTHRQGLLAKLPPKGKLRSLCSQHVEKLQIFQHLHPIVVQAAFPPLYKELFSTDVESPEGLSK
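Drosophila S2 cells stably expressing Gal4-DBD/mouse RORγ fusion under metallothionein promoter plus UAS-luciferase; compound 1 h, then 700 uM CuSO4 induction for 20 h at ambient temperature; inhibition read as reduced luminescence.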
* = called active by the depositor; ? = inconclusive; nt = no result given; [ ] = another dose, or the depositor's remark. Unless noted, the call rests on the fitted dose curve; in most records, active means well fitted curve in the direction sought with a large enough effect; inconclusive means small, poorly fitted or top-dose-only effect, or another doubt; inactive means no such curve, though single readings can be large; an effect the other way counts as inactive or inconclusive. On the % scale 0 is the no-effect control and ±100 the full control effect.

SMILES	rTrxR1 inhibitor	VP16 counter	TrxR1 substrate	Coupling enz	GALK inhibitor	RORg inh
CCc1ccc(/C=N/n2c(C3CCCCC3)n[nH]c2=S)cc1	-7.3%	8.91µM*	1.1%	0.4	-2.7%	3.55µM*
Oc1c(C(c2ccccc2)N2CCCCC2)sc2ncnn12 (stereo not given)	-7.8%[57.1 µM]	-2.7%	-9.5%[57.1 µM]	-0.4	0.3%	7.94µM*
FC(F)(F)c1nnc2c(Sc3ccccn3)nc3ccccc3n12	?	20µM*	16.3%[57.1 µM]	6.3	-1.8%	10µM*
Cc1cccc(C)c1NC(=S)N1CCCN(Cc2ccc(F)cc2)C1	2.2%	22.6%	1.8%	6.5	-2.1%	14.1µM*
Cc1scc(C(=O)NCc2ccco2)c1-c1ccccc1	14.1µM*	-14.0%	-1.0%	-7.6	0.3%	-6.7%
CN(C)CC(C)(C)CNC(=O)CC1C(=O)NCCN1Cc1ccc(-c2ccccc2)cc1 (stereo not given)	16.6%	0.4%	-0.1%	-1.9	1.0%	1.6%
CC(=O)C1=C(c2ccc(Br)cc2)C(=O)c2ccccc2C1=O	19.3%	6.31µM*	-25.0%	-69.7*	-2.1%	14.1µM*
CCOc1ccc2nc(NC(=S)NCc3ccccc3)sc2c1	12.5%	2.82µM*	5.1%[57.1 µM]	-2.2	-1.9%	2.24µM*
Cc1ccc(C2=CN(Cc3ccccc3)CCC2=O)cc1	-18.5%	nt	0.5%	nt	nt	nt
O=C1CCCC/C1=C\Nc1ccc(C(=O)O)c(O)c1	?	-3.8%	-19.1%	-5.6	-1.1%	5.9%
Cc1ccc(NC(=O)C(OC(=O)c2ccc(O)cc2)c2ccccc2)cc1Cl (stereo not given)	18.6%	-8.3%	0.8%	2.9	0.5%	-26.3%
COc1ccccc1OC(C)C(=O)Nc1nc(-c2ccc(S(=O)(=O)N3CCOCC3)cc2)cs1 (stereo not given)	27.6%	-1.6%	5.2%	0.0	-1.9%	18.2%
CCOc1ccc(S(=O)(=O)N2CCC(C(=O)NCc3cccnc3)CC2)cc1Cl	16.7%	-0.2%	2.0%	3.0	11.9%	-5.3%
CC(C)(C)c1ccc(C(=O)n2cnc3ccccc32)cc1	36.4%[2.29 µM]	0.2%	6.0%	-0.7	1.2%	-28.8%
C/C(=N\NC(=O)c1ccc(Cl)c(Cl)c1)c1ccc(Br)s1	-2.1%	0.631µM*	-0.6%	4.5	-0.5%	0.631µM*
CCn1c(O)c(N=NC(=S)NCC2CCCO2)c2ccccc21 (stereo not given)	4.4%	1.78µM*	0.1%	-8.4	0.3%	0.282µM*
Cc1ccc(CNC(=O)c2cnc(N(C)C)nc2)cc1	-0.3%[57.1 µM]	nt	-2.1%[57.1 µM]	nt	nt	nt
COc1cc(OC)c(NC(=O)CCc2nc(-c3cccs3)no2)cc1Cl	4.1%[57.1 µM]	6.6%	-1.0%[57.1 µM]	-7.2	-0.2%	?
CCN(CC)CCCNc1nc(-n2nc(C)cc2C)nc2sc3c(c12)CC(C)(C)OC3	1.9%[57.1 µM]	?	9.2%[2.29 µM]	1.3	-0.7%	12.6µM*
COCCNC(=S)NC1CC2CCCC(C1)N2Cc1cccs1 (stereo not given)	11.0%	-1.1%	7.6%	-0.1	3.9%	?
S=c1nc(COc2ccccc2)[nH]c2ccccc12	3.5%[2.29 µM]	17.8µM*	7.0%[57.1 µM]	-8.0	2.3%	1.58µM*
Cn1c(=NC(=O)c2ccco2)sc2ccccc21	1.5%[57.1 µM]	-21.0%	10.2%	-5.5	10.4%	-40.4%
CCOc1ccccc1NC(=O)Nc1cnccn1	16.4%[57.1 µM]	5.4%	0.9%[57.1 µM]	0.8	-0.9%	5.0%
FC(F)(F)c1cnc(C(c2ccccn2)c2ncn[nH]2)c(Cl)c1 (stereo not given)	20.1%[57.1 µM]	-23.9%	5.0%[57.1 µM]	-0.8	6.1%	11.2µM*

Screening results: PubChem, National Center for Advancing Translational Sciences (NCATS)
